Test results reported in article PMC7862700, “An all-to-all approach to the identification of sequence-specific readers for epigenetic DNA modifications on cytosine”.

How the values were obtained:
Experiment in all cases: DAPPL (digital affinity profiling via proximity ligation, sequencing); 10 mM Tris-HCl pH 7.5, 50 mM NaCl, 1 mM DTT, 4% glycerol, room temperature, 30 min; GST-TFs on glutathione beads, 16-mer random dsDNA library, 0.1% formaldehyde crosslink after washing; high values mean tight binding
Settings in all cases: protein: recombinant; tags: N-terminal GST; dsDNA, one strand shown
FLI1 = target: T1, FLI1 (Homo sapiens, UniProt Q01543 1-452)
T1 sequence: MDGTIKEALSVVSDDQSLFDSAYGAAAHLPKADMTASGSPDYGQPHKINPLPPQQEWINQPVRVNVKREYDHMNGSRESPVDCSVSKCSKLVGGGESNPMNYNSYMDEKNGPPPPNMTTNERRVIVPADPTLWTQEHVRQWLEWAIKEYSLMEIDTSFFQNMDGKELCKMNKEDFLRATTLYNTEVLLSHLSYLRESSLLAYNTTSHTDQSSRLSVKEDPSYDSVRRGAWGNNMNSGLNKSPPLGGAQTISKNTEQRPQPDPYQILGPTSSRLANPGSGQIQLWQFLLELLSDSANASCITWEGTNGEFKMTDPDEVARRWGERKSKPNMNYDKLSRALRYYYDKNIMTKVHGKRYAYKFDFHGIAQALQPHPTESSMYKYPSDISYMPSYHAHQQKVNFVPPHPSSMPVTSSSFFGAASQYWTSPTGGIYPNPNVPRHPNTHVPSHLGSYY
Outline: (§1)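 Human transcription factors carrying a GST fusion were produced in yeast, bound to glutathione beads, tagged with DNA barcodes and pooled together with a tag-only sample. Each pool was held with 200 nmole of a random double-stranded 16-mer DNA library in Tris/NaCl/DTT/glycerol buffer for 30 min at room temperature, then washed, crosslinked in 0.1% formaldehyde, proximity-ligated with BsaI/T4 ligase (1 h, 37 °C), PCR-amplified and sequenced on an Illumina NextSeq500. Binding signal is the read frequency of each hexamer for a given factor divided by its frequency in the tag-only sample.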

ELK1 = target: T2, ELK1 (Homo sapiens, UniProt P19419 1-428)
T2 sequence: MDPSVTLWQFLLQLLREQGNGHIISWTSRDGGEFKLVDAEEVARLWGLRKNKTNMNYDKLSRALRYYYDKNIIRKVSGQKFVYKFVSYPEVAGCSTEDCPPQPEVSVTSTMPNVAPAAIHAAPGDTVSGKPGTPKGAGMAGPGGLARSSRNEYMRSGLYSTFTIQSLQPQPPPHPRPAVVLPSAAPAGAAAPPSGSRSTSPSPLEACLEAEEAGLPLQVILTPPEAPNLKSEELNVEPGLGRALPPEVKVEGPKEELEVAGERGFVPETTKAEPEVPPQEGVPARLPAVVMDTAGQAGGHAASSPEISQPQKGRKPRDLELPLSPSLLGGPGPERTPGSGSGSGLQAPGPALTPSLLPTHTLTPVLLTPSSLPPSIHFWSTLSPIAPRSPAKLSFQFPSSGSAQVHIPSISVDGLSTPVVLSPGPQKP
Outline: as §1

GABPA = target: T3, GABPA (Homo sapiens, UniProt Q06546 1-454)
T3 sequence: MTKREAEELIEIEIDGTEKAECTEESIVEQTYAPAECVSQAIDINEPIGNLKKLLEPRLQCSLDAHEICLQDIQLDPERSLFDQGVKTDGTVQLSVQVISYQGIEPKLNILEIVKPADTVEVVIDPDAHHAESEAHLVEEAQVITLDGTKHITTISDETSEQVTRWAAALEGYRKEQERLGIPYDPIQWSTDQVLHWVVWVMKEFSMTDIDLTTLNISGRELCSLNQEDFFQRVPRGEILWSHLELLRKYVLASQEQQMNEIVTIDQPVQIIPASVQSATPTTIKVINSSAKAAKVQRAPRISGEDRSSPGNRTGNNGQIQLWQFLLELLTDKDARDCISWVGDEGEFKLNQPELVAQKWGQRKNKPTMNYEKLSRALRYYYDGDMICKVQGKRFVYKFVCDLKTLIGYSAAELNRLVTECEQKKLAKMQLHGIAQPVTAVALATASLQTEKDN
Outline: as §1

ERG = target: T4, ERG (Homo sapiens, UniProt P11308 1-479)
T4 sequence: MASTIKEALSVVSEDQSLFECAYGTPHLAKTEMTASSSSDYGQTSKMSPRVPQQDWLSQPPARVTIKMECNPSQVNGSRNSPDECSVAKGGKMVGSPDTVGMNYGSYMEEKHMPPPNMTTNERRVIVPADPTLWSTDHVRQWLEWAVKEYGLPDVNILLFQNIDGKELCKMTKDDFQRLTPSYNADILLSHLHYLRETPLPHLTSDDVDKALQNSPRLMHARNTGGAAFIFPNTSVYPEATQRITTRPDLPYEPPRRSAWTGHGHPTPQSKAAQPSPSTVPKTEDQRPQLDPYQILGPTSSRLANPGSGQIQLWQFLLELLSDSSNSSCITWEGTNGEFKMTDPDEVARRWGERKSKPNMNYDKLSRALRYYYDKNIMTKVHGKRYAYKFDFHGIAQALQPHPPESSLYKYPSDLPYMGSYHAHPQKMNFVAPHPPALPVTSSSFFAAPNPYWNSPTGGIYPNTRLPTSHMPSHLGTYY
Outline: as §1

ELF1 = ELF1 (Homo sapiens, UniProt P32519 1-619)
Outline: as §1

EHF = target: T5, EHF (Homo sapiens, UniProt Q9NZC4 1-300)
T5 sequence: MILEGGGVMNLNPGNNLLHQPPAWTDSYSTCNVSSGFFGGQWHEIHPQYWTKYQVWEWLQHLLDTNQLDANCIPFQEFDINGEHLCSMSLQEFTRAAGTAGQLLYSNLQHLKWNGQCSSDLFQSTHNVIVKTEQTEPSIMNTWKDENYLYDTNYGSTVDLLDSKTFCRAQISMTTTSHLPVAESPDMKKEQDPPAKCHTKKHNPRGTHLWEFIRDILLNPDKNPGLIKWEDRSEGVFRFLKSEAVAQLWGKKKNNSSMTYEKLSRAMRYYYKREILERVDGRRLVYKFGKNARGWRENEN
Outline: as §1

SPI1 = SPI1 (Homo sapiens, UniProt P17947 1-270)
Outline: as §1

ELK3 = target: T6, ELK3 (Homo sapiens, UniProt P41970 1-407)
T6 sequence: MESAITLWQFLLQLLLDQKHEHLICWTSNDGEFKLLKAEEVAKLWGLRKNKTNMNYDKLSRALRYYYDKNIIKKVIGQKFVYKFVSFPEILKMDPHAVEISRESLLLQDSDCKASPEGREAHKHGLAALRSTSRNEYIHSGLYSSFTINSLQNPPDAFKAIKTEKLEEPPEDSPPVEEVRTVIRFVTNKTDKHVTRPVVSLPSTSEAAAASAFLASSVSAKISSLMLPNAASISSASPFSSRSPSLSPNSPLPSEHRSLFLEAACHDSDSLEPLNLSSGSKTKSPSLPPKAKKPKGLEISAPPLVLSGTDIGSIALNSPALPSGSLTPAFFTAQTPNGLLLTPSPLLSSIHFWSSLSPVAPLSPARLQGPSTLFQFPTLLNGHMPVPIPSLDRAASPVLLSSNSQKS
Outline: as §1

FEV = target: T7, FEV (Homo sapiens, UniProt Q99581 1-238)
T7 sequence: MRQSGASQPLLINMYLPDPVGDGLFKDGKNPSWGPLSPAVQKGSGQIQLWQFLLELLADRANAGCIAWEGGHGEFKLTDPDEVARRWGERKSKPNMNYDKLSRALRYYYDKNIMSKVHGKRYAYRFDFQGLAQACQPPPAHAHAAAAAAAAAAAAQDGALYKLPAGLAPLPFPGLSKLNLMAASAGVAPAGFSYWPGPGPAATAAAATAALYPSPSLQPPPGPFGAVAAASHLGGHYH
Outline: as §1

ETV5 = ETV5 (Homo sapiens, UniProt P41161 1-510)
Outline: as §1

SPIC = target: T8, SPIC (Homo sapiens, UniProt Q8N5J4 1-248)
T8 sequence: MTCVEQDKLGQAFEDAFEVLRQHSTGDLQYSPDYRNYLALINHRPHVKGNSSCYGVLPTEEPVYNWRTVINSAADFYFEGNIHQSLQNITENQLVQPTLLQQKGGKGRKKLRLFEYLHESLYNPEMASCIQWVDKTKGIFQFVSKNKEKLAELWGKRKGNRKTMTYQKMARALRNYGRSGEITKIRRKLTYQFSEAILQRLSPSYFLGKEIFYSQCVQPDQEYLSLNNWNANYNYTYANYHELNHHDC
Outline: as §1

ELF4 = ELF4 (Homo sapiens, UniProt Q99607 1-663)
Outline: as §1

ELK4 = target: T9, ELK4 (Homo sapiens, UniProt P28324-2 1-405)
T9 sequence: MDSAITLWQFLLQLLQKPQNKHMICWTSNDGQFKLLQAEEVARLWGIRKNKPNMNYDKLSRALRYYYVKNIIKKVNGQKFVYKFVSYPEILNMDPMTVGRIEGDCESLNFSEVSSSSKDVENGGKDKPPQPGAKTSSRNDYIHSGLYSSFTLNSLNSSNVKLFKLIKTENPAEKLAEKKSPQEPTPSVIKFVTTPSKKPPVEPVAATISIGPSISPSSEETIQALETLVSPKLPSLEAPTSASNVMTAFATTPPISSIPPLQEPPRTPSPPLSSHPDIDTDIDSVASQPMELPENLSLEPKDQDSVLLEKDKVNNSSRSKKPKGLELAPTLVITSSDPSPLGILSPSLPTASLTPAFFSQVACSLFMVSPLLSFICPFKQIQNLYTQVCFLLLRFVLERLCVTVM
Outline: as §1

ELF3 = target: T10, ELF3 (Homo sapiens, UniProt P78545 1-371)
T10 sequence: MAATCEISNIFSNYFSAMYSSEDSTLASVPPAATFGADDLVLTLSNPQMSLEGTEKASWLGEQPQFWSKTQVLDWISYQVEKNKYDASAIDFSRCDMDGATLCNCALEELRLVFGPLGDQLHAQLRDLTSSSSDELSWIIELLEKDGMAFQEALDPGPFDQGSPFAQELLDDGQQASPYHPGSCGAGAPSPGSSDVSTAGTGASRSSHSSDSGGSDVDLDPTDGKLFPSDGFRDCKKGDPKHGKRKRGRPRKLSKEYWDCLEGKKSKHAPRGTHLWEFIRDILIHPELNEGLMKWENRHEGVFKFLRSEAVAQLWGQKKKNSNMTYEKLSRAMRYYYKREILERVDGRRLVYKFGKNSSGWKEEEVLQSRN
Outline: as §1

ETV1 = ETV1 (Homo sapiens, UniProt P50549 1-477)
Outline: as §1

SPIB = SPIB (Homo sapiens, UniProt Q01892 1-262)
Outline: as §1

Chain of ETV5 (P41161 whole entry): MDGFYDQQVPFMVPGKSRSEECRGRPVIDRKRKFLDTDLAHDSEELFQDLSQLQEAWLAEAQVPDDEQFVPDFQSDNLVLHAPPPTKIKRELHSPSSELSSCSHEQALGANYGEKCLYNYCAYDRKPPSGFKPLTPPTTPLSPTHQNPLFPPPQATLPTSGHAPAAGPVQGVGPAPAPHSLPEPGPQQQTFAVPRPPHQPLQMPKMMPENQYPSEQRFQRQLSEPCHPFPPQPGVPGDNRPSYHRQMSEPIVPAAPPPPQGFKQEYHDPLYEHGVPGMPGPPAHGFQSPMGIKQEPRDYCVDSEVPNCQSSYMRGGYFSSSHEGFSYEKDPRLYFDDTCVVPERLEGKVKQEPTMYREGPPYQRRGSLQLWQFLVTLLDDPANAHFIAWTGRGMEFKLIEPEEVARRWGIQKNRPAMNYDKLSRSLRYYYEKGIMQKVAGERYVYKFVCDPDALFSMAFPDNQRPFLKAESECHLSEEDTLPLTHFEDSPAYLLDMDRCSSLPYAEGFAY
Chain of ETV1 (P50549 whole entry): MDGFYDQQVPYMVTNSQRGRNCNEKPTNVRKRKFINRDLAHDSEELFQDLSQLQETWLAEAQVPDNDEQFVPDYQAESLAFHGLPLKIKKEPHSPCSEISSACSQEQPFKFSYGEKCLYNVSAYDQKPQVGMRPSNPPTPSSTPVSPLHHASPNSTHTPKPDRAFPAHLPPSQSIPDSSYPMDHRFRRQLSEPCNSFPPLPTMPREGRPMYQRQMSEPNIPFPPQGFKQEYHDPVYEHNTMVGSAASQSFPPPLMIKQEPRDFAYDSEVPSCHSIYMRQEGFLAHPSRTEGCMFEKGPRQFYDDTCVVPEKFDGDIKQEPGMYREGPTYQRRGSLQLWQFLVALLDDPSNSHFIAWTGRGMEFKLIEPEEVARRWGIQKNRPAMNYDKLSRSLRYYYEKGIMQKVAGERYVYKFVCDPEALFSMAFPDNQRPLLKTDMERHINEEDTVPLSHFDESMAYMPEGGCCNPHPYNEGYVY
Chain of ELF1 (P32519 whole entry): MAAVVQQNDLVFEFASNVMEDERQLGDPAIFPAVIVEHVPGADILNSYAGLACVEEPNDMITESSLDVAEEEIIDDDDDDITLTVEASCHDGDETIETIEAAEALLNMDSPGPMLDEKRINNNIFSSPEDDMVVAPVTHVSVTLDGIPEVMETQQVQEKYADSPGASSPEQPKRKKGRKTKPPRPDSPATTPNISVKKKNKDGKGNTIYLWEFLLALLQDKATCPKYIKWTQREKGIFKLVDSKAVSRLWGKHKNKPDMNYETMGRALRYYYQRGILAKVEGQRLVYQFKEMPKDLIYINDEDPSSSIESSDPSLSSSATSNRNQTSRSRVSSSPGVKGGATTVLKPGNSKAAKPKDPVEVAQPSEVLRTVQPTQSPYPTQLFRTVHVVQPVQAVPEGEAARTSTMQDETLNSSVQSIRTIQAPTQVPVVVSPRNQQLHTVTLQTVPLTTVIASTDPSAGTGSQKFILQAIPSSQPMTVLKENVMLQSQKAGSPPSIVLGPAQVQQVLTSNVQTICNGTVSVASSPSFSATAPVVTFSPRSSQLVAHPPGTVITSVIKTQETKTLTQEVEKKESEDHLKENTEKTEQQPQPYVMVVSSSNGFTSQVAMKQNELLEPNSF
Chain of ELF4 (Q99607 whole entry): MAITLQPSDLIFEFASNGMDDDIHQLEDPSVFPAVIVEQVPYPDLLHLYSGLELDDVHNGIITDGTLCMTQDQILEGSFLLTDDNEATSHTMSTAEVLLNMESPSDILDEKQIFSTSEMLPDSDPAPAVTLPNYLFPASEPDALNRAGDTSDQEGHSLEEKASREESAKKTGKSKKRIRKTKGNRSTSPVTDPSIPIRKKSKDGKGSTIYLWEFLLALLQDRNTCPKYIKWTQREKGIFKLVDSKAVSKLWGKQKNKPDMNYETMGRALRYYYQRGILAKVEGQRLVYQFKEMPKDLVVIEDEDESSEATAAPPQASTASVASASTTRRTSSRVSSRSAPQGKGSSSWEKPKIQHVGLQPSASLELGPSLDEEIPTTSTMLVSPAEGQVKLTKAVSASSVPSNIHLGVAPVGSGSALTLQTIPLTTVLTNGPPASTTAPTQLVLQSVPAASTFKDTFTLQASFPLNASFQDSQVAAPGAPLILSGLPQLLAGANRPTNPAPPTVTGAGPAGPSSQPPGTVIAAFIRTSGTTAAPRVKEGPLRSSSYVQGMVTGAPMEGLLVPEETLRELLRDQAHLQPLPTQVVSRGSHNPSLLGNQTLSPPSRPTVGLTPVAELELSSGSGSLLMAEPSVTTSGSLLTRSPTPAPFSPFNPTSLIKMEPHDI
Chain of SPIB (Q01892 whole entry): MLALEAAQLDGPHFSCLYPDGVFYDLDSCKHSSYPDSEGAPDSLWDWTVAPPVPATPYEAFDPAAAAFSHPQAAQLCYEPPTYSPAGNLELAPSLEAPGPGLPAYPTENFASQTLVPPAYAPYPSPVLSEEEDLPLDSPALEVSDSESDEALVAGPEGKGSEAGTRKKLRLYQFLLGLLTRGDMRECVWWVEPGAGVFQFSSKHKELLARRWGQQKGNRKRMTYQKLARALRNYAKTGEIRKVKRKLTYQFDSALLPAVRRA

| Sequence | binding signal (FLI1) | binding signal (ELK1) | binding signal (GABPA) | binding signal (ERG) | binding signal (ELF1) | binding signal (EHF) | binding signal (SPI1) | binding signal (ELK3) | binding signal (FEV) | binding signal (ETV5) | binding signal (SPIC) | binding signal (ELF4) | binding signal (ELK4) | binding signal (ELF3) | binding signal (ETV1) | binding signal (SPIB) |
| --- | --- | --- | --- | --- | --- | --- | --- | --- | --- | --- | --- | --- | --- | --- | --- | --- |
| GTACTC | 1.06 fold enrichment (6-mer frequency, TF over GST control) | 1.09 fold enrichment (6-mer frequency, TF over GST control) | 1.16 fold enrichment (6-mer frequency, TF over GST control) | 1.09 fold enrichment (6-mer frequency, TF over GST control) | 1.16 fold enrichment (6-mer frequency, TF over GST control) | 1.08 fold enrichment (6-mer frequency, TF over GST control) | 1.01 fold enrichment (6-mer frequency, TF over GST control) | 1.18 fold enrichment (6-mer frequency, TF over GST control) | 1.11 fold enrichment (6-mer frequency, TF over GST control) | 1.19 fold enrichment (6-mer frequency, TF over GST control) | 1.06 fold enrichment (6-mer frequency, TF over GST control) | 1.12 fold enrichment (6-mer frequency, TF over GST control) | 1.03 fold enrichment (6-mer frequency, TF over GST control) | 1.07 fold enrichment (6-mer frequency, TF over GST control) | 1.1 fold enrichment (6-mer frequency, TF over GST control) |  |
| CGCTGC | 1.12 fold enrichment (6-mer frequency, TF over GST control) | 1.04 fold enrichment (6-mer frequency, TF over GST control) | 1.25 fold enrichment (6-mer frequency, TF over GST control) | 1.22 fold enrichment (6-mer frequency, TF over GST control) | 1.14 fold enrichment (6-mer frequency, TF over GST control) | 1.28 fold enrichment (6-mer frequency, TF over GST control) | 1.07 fold enrichment (6-mer frequency, TF over GST control) | 1.16 fold enrichment (6-mer frequency, TF over GST control) | 1.14 fold enrichment (6-mer frequency, TF over GST control) | 1.18 fold enrichment (6-mer frequency, TF over GST control) | 1.21 fold enrichment (6-mer frequency, TF over GST control) | 1.1 fold enrichment (6-mer frequency, TF over GST control) | 1.2 fold enrichment (6-mer frequency, TF over GST control) | 1.03 fold enrichment (6-mer frequency, TF over GST control) | 1.21 fold enrichment (6-mer frequency, TF over GST control) | 1.22 fold enrichment (6-mer frequency, TF over GST control) |
